In the supplement of paper PMC6607015:
Structures can show the parent of a compound that is named as a salt.

Key:
Conditions in all cases: compound concentration in added solution (µM; 5 µl added to 20 µl cells): 10; 18 h
A431 [1] = assay: LBPA endosome anti-LBPA integrated intensity (sum per cell), Z-score; higher = more LBPA staining
Method in brief: (§1)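 After 18 h on 5 µl of 10 µM compound solution in duplicate 384-well imaging plates, HeLa MZ or A431 cells, seeded at 3,500 per well in 20 µl, were fixed with 4% PFA. They were then labelled with 6C4 anti-LBPA antibody, filipin, propidium iodide and CellTracker green, and four 20× fields were recorded per well. Integrated LBPA or filipin intensity per cell, whole-cell or within LBPA endosomes, came from MetaXpress segmentation and was normalised to Z-scores in AcuityXpress.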

HeLa MZ [2] = assay: as above
Method in brief: as §1

A431 [3] = assay: whole-cell filipin (free cholesterol) integrated intensity, Z-score; higher = more cholesterol staining
Method in brief: as §1

HeLa MZ [4] = assay: as above
Method in brief: as §1

A431 [5] = assay: filipin (cholesterol) integrated intensity within LBPA endosomes, Z-score; higher = more cholesterol in LBPA endosomes
Method in brief: as §1

HeLa MZ [6] = assay: as above
Method in brief: as §1

Row | SMILES | LBPA endosome anti-LBPA integrated intensity (z-score) (A431 [1]) | LBPA endosome anti-LBPA integrated intensity (z-score) (HeLa MZ [2]) | whole-cell filipin (z-score) (A431 [3]) | whole-cell filipin (z-score) (HeLa MZ [4]) | filipin (z-score) (A431 [5]) | filipin (z-score) (HeLa MZ [6])
1 | CSc1ccc2c(c1)N(CCC1CCCCN1C)c1ccccc1S2 (centres undefined) [Thioridazine hydrochloride] | 1.04 | 0.375 | -0.796 | -0.81 | 1.25 | 1.45
2 | COc1ccc([C@@H]2Sc3ccccc3N(CCN(C)C)C(=O)[C@@H]2OC(C)=O)cc1 [Diltiazem hydrochloride] | -0.508 | 0.314 | -0.778 | -0.456 | -0.362 | -0.144
3 | O=C1CCc2cc(OCCCCc3nnnn3C3CCCCC3)ccc2N1 [Cilostazol] | -0.386 | -0.0616 | -0.68 | -0.703 | -0.49 | -0.5
4 | Cc1ncc([N+](=O)[O-])n1CC(C)O (centres undefined) [Secnidazole] | -0.291 | -0.288 | -0.203 | -0.327 | -0.374 | -0.579
5 | C=C1/C(=C\C=C2/CCC[C@]3(C)[C@@H]([C@H](C)CCCC(C)C)CC[C@@H]23)C[C@@H](O)C[C@@H]1O [Alfacalcidol] | 0.0439 | -0.204 | -0.362 | -0.701 | -0.145 | -0.743
6 | C[C@]1(Cn2ccnn2)[C@H](C(=O)O)N2C(=O)C[C@H]2S1(=O)=O [Tazobactam] | -0.572 | -0.303 | -0.35 | 0.00122 | -0.502 | -0.538
7 | C[N+](C)(C)CCOC(N)=O [Carbachol] | -0.538 | -0.848 | -0.548 | -0.381 | -0.44 | -0.42
8 | N[C@@H](Cc1cc(I)c(Oc2ccc(O)c(I)c2)c(I)c1)C(=O)O [Liothyronine] | -0.519 | 0.00578 | -0.411 | -0.281 | -0.479 | -0.592
9 | Clc1ccc(Nc2nnc(Cc3ccncc3)c3ccccc23)cc1 [Vatalanib] | -0.715 | -0.947 | -0.382 | -0.477 | -0.573 | -0.345
10 | NCc1ccccc1CC(=O)N[C@@H]1C(=O)N2C(C(=O)O)=C(CSc3nnnn3CC(=O)O)CS[C@H]12 [Ceforanide] | -0.318 | -0.0362 | -0.326 | -0.285 | -0.513 | -0.563
11 | CCOCCn1c(N2CCCN(C)CC2)nc2ccccc21 [Emedastine] | -0.464 | 0.747 | -0.629 | -0.502 | -0.536 | -0.461
12 | CCOC(=O)C1=C(C)NC(C)=C(C(=O)OC)C1c1cccc([N+](=O)[O-])c1 (centres undefined) [Nitrendipine] | -0.341 | 0.238 | -0.283 | 0.00443 | -0.327 | -0.297
13 | COc1cc(C(=O)OCCCN2CCCN(CCCOC(=O)c3cc(OC)c(OC)c(OC)c3)CC2)cc(OC)c1OC [Dilazep dihydrochloride] | 3.35 | 1.34 | 3.19 | 3.53 | 3.75 | 4.35
14 | Cc1onc(-c2ccccc2)c1C(=O)N[C@@H]1C(=O)N2[C@@H]1SC(C)(C)[C@@H]2C(=O)O [Oxacillin sodium] | -0.391 | 0.32 | -0.277 | -0.0335 | -0.382 | -0.445
15 | CC(=O)CC(c1ccc([N+](=O)[O-])cc1)c1c(O)c2ccccc2oc1=O (centres undefined) [Acenocoumarol] | -0.507 | -0.33 | -0.704 | -0.387 | -0.49 | -0.482
16 | N[C@@H](C(=O)N[C@@H]1C(=O)N2C(C(=O)O)=C(Cl)CC[C@H]12)c1ccccc1 [Loracarbef] | -0.535 | -0.139 | -0.847 | -0.304 | -0.553 | -0.73
17 | NC(=O)OCC(O)COc1ccc(Cl)cc1 (centres undefined) [Chlorphensin carbamate] | -0.6 | -2.23 | -1.05 | -0.894 | -0.514 | -0.697
18 | CN(C)C(=N)NC(=N)N [Metformin hydrochloride] | -0.525 | -0.838 | -0.902 | -0.3 | -0.437 | -0.498
19 | CC(=O)N(CC(C)C(=O)O)c1c(I)cc(I)c(N)c1I (centres undefined) [Iocetamic acid] | -0.0668 | -0.0236 | -0.0512 | 0.178 | -0.262 | -0.476
20 | O=C(O)COCCN1CCN(C(c2ccccc2)c2ccc(Cl)cc2)CC1 (centres undefined) [Cetirizine dihydrochloride] | -0.494 | -0.434 | -0.716 | -0.836 | -0.508 | -0.525
21 | CC(CNC1CCCCC1)OC(=O)c1ccccc1 (centres undefined) [Hexylcaine hydrochloride] | -0.125 | -0.0338 | -0.478 | -0.747 | -0.345 | -0.436
22 | COC(=O)N/N=C/c1c[n+]([O-])c2ccccc2[n+]1[O-] [Carbadox] | -0.532 | -0.164 | -0.439 | -0.327 | -0.53 | -0.532
23 | CCN(CC)CCNC(=O)c1cc(Br)c(N)cc1OC [Bromopride] | -0.305 | 0.899 | -0.269 | 0.199 | -0.333 | 0.158
24 | CN(C)CCOC(c1ccccc1)c1ccccc1.Cn1c(=O)c2[nH]c(Cl)nc2n(C)c1=O [Dimenhydrinate] | -0.457 | 0.504 | -0.514 | -0.355 | -0.463 | -0.165
25 | CN1CCN2c3ncccc3Cc3ccccc3C2C1 (centres undefined) [Mirtazapine] | -0.296 | 0.0872 | -0.206 | 0.74 | -0.391 | 0.392

Row | SMILES | LBPA endosome anti-LBPA integrated intensity (z-score) (A431 [1]) | LBPA endosome anti-LBPA integrated intensity (z-score) (HeLa MZ [2]) | whole-cell filipin (z-score) (A431 [3]) | whole-cell filipin (z-score) (HeLa MZ [4]) | filipin (z-score) (A431 [5]) | filipin (z-score) (HeLa MZ [6])
26 | CC(=O)Oc1cc(C(F)(F)F)ccc1C(=O)O [Triflusal] | -0.556 | -0.553 | -0.393 | 0.0625 | -0.513 | -0.544
27 | COc1cccc(N(C)C(=S)Oc2ccc3c(c2)CCCC3)n1 [Liranaftate] | 0.29 | -0.439 | -0.212 | 0.593 | -0.0958 | -0.421
28 | CCCCOc1cc(C(=O)NCCN(CC)CC)c2ccccc2n1 [Dibucaine] | 2.05 | 2.71 | 2.14 | 1.5 | 2.29 | 2.2
29 | CN(C)CCC=C1c2ccccc2CCc2ccccc21 [Amitryptiline hydrochloride] | 2.23 | 1.04 | 1.41 | 0.0305 | 2.47 | 1.81
30 | CC(C)NCC(O)c1ccc(O)c(O)c1 (single isomer, unassigned; (+)) [(+)-Isoproterenol (+)-bitartrate salt] | -0.327 | 0.363 | -0.262 | -0.346 | -0.516 | -0.475
31 | CC(=O)Oc1ccccc1C(=O)O [Acetylsalicylic acid] | -0.437 | -1.33 | -0.0786 | -0.536 | -0.409 | -0.51
32 | OC(c1cc(C(F)(F)F)nc2c(C(F)(F)F)cccc12)C1CCCCN1 (centres undefined) [Mefloquine hydrochloride] | 2 | -0.429 | 0.872 | -0.477 | 1.56 | 1.56
33 | CCc1nn(CCCN2CCN(c3cccc(Cl)c3)CC2)c(=O)n1CCOc1ccccc1 [Nefazodone HCl] | 0.334 | 2.39 | 0.625 | 0.969 | 0.483 | 1.14
34 | NC1CCN(c2nc3c(cc2F)c(=O)c(C(=O)O)cn3-c2ccc(F)cc2F)C1 (centres undefined) [Tosufloxacin hydrochloride] | -0.551 | -1.59 | -0.466 | -1.51 | -0.679 | -0.966
35 | CN1[C@@H]2CC[C@H]1C[C@@H](OC(=O)c1c[nH]c3ccccc13)C2 [Tropisetron HCl] | -0.35 | 0.869 | -0.234 | -0.504 | -0.29 | 0.0878
36 | CC1(C)O[C@@H]2C[C@H]3[C@@H]4C[C@H](F)C5=CC(=O)C=C[C@]5(C)[C@H]4[C@@H](O)C[C@]3(C)[C@]2(C(=O)CO)O1 [Flunisolide] | -0.32 | -1.26 | -0.035 | -0.18 | -0.256 | -0.365
37 | CCN1CCC[C@H]1CNC(=O)c1c(O)c(Cl)cc(Cl)c1OC [Raclopride] | -0.484 | -0.235 | -0.93 | -0.588 | -0.489 | -0.47
38 | C=CCSCC1Nc2cc(Cl)c(S(N)(=O)=O)cc2S(=O)(=O)N1 (centres undefined) [Althiazide] | -0.575 | -1.6 | -0.613 | -0.588 | -0.491 | -0.642
39 | Nc1nnc(-c2cccc(Cl)c2Cl)c(N)n1 [Lamotrigine] | -0.222 | 1.64 | 0.954 | 3.15 | -0.396 | -0.375
40 | C=C1c2c(Cl)ccc(O)c2C(=O)C2=C(O)[C@]3(O)C(=O)C(C(N)=O)=C(O)[C@@H](N(C)C)[C@@H]3[C@@H](O)[C@H]12.O=C(O)c1cc(S(=O)(=O)O)ccc1O [Meclocycline sulfosalicylate] | -0.505 | -0.19 | -0.811 | -1.34 | -0.554 | -0.823
41 | CCCCOc1ccc(CC(=O)NO)cc1 [Bufexamac] | -0.196 | -0.501 | -0.337 | -0.569 | -0.313 | -0.483
42 | CCn1cc(C(=O)O)c(=O)c2cnc(N3CCNCC3)nc21 [Pipemidic acid] | -0.522 | 0.188 | -0.242 | 0.338 | -0.361 | -0.281
43 | O=C(O)c1cccnc1 [Niacin] | -0.578 | -1.61 | -0.557 | -0.648 | -0.464 | -0.617
44 | C[C@H]1NC(=O)NC1=O [Methylhydantoin-5-(D)] | -0.487 | -0.363 | -0.289 | -0.267 | -0.458 | -0.381
45 | CO/N=C(\C(=O)N[C@@H]1C(=O)N2C(C(=O)O)=C(COC(C)=O)CS[C@H]12)c1csc(N)n1 [Cefotaxime sodium salt] | -0.36 | -0.201 | -0.822 | -0.63 | -0.554 | -0.583
46 | NC(=O)c1ccc[n+]([C@@H]2O[C@H](COP(=O)([O-])OP(=O)(O)OC[C@H]3O[C@@H](n4cnc5c(N)ncnc54)[C@H](O)[C@@H]3O)[C@@H](O)[C@H]2O)c1 [Nadide] | -0.373 | -0.766 | -0.714 | -0.46 | -0.413 | -0.768
47 | c1ccc2c(c1)CCCC2C1=NCCN1 (centres undefined) [Tetrahydrozoline hydrochloride] | -0.429 | 1.07 | -0.35 | 0.315 | -0.366 | 0.0856
48 | CC(C)(C)C(=O)OCOC(=O)[C@@H]1N2C(=O)[C@@H](/N=C/N3CCCCCC3)[C@H]2SC1(C)C [Pivmecillinam hydrochloride] | -0.535 | -0.482 | -0.185 | -0.0756 | -0.424 | -0.445
49 | NC(=O)c1cccnc1 [Nicotinamide] | -0.398 | -0.64 | -0.512 | -0.013 | -0.419 | -0.499
